{"source": "PubChem BioAssay (NCI)", "note": "Compounds without any hit were thinned out: in the full panel of roughly 83,000, 20% have a hit.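 Cells were grown in 96-well plates and exposed to the test compound at a single concentration for 48 hours; results are reported as percent growth, with values below 10 considered active.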 Activity calls are given as the source filed them.", "data": [{"test_system": "BT-549 breast", "test": "NCI-60 one-dose screen, 48 h (100 = growth as untreated, 0 = no growth, -100 = all killed)", "details": "10 µM unless noted", "values": [{"smiles": "CSc1ccc(-c2n[nH]nc2-c2cc3ccccc3s2)cc1", "growth": "46.8% (inactive)"}, {"smiles": "Clc1ccc2c(NCCCNc3nc(-n4ccnc4)nc4ccccc34)ccnc2c1", "growth": "82.8% (inactive)"}, {"smiles": "CN1CCN(c2nc(NCCCNc3ccnc4cc(Cl)ccc34)c3ccccc3n2)CC1", "growth": "74.5% (inactive)"}, {"smiles": "CN(C)c1ccc(NC(=O)c2ccc(/C=C/C(=O)c3ncc[nH]3)cc2)cc1", "growth": "63.1% (inactive)"}, {"smiles": "COc1ccc(S(=O)(=O)N2CCCCC2)cc1NC(=O)c1[nH]c(C)c2c1CCCCC2=O", "growth": "50.1% (inactive)"}, {"smiles": "CCn1c(O)c(/C=N/NC(=O)C(C)c2ccc(CC(C)C)cc2)sc1=S", "note": "(stereo not drawn)", "growth": "11.5% (inactive)"}, {"smiles": "Cc1nn(-c2cc(=O)[nH]c3ccc(Cl)cc23)c(N)c1C#N", "growth": "111% (inactive)"}, {"smiles": "O=C1/C(=C(/c2ccccc2)N2CCOCC2)Cc2ccccc21", "growth": "-7.68% (active)"}, {"smiles": "O=C(COc1cccc(/C=C2\\COc3ccccc3C2=O)c1)Nc1nccs1", "growth": "-79.6% (active)"}, {"smiles": "CCN=C1C=CC(=C(c2ccc(N)cc2)c2ccc(N(CC)CC)c(C)c2)C=C1", "growth": "-31.8% (active)"}, {"smiles": "O=C(C(=O)c1ccc2c(c1)OCO2)c1ccc2c(c1)OCO2", "growth": "101% (inactive)"}, {"smiles": "COc1ccc(/C=C2\\Oc3cc(OCCCCN4CCCC4)ccc3C2=O)cc1", "growth": "82.3% (inactive)"}, {"smiles": "COc1cc(-c2nn(-c3ccc(Br)cc3)cc2C(=O)O)ccc1O", "growth": "98.8% (inactive)"}, {"smiles": "O=c1ccccc(-c2ccc(-c3ccco3)cc2)c1O", "growth": "28.1% (inactive)"}, {"smiles": "Cn1cc(C(=O)c2nc(-c3c[nH]c4ccc(Br)cc34)no2)c2cc(F)ccc21", "growth": "95.7% (inactive)"}, {"smiles": "COc1ccc(O)c(N=Nc2nccs2)c1", "growth": "95.6% (inactive)"}, {"smiles": "CCc1nc(N)nc(N)c1C#CC(C)c1cc(-c2ccnc(C)c2)c2oc(C)nc2c1", "note": "(stereo not drawn)", "growth": "18.2% (inactive)"}, {"smiles": "CC(=O)Nc1ccc(-n2c(O)c(/C=N/NC(=O)Cc3ccccc3Nc3c(Cl)cccc3Cl)sc2=S)cc1", "growth": "104% (inactive)"}, {"smiles": "O=Nc1c(O)c(Cl)cc2ccccc12", "growth": "83.7% (inactive)"}, {"smiles": "FC(F)(F)c1ccc(-c2cn3nc(-c4c[nH]c5ccc(Br)cc45)sc3n2)cc1", "growth": "105% (inactive)"}, {"smiles": "Cn1cc(-c2nonc2-c2c[nH]c3ccccc23)c2cccnc21", "growth": "58.6% (inactive)"}, {"smiles": "Cn1cc(-c2nonc2-c2cn(C)c3ccc(F)cc23)c2ccccc21", "growth": "56.1% (inactive)"}, {"smiles": "Brc1ccc(-c2csc(Nc3ccccn3)n2)cc1", "growth": "112% (inactive)"}, {"smiles": "Clc1ccc2c(NCCNc3nc(N4CCOCC4)nc4ccccc34)ccnc2c1", "growth": "93.5% (inactive)"}, {"smiles": "COc1ccc(-c2cc(-c3ccc(Nc4ccnc5cc(Cl)ccc45)cc3)nc(N3CCOCC3)n2)cc1", "growth": "45.8% (inactive)"}, {"smiles": "COc1cc2c(cc1-c1c(C)noc1C)ncc1nc(C3CCCC3)n([C@H](C)COC(F)F)c12", "growth": "54.8% (inactive)"}, {"smiles": "CCOc1cc2ncc(C#N)c(Nc3ccc(OCc4cccc(F)c4)c(Cl)c3)c2cc1NC(=O)CCCCC1CCSS1", "note": "(stereo not drawn)", "growth": "98.5% (inactive)"}, {"smiles": "Oc1ccccc1-c1nnc(CNc2ccc(Cl)cc2)o1", "growth": "41.1% (inactive)"}, {"smiles": "COc1cc2c(cc1-c1c(C)noc1C)ncc1nc(C3CCCCC3)n([C@H](C)COC(F)F)c12", "growth": "58.7% (inactive)"}, {"smiles": "COc1cc(/C=C/C(=O)Nc2cccnc2Nc2ccc(F)cc2)cc(OC)c1OC", "growth": "92.3% (inactive)"}, {"smiles": "Cn1c(NCCc2ccc(O)c(O)c2)nc2c1c(=O)n(Cc1ccc(Cl)c(Cl)c1)c(=O)n2C", "growth": "67.1% (inactive)"}, {"smiles": "Cc1ccc(C2=NN3C(C2)c2cc(Br)ccc2OC32CCN(Cc3ccccc3)CC2)o1", "note": "(stereo not drawn)", "growth": "92.4% (inactive)"}, {"smiles": "O=C1/C(=C/C(Cl)=C/c2ccccc2)SC(=S)N1CCc1ccc(O)cc1", "growth": "11.6% (inactive)"}, {"smiles": "NC(=O)c1cc(Br)ccc1NC(=O)/C=C/c1ccccc1", "growth": "90.1% (inactive)"}, {"smiles": "CC(O)CN(CC(C)O)c1ccc2c(c1)Cc1cc([N+](=O)[O-])ccc1-2", "note": "(stereo not drawn)", "growth": "101% (inactive)"}, {"smiles": "C=C1C(=O)O[C@H]2[C@H]1CC/C(COC(=O)c1cc3cc(OC)ccc3[nH]1)=C\\CC[C@@]1(C)O[C@@H]21", "growth": "-55.3% (active)"}, {"smiles": "COc1cc(C(=O)/C=C/c2cccnc2Nc2ccc(Cl)cc2)cc(OC)c1OC", "growth": "-19.1% (active)"}, {"smiles": "O=c1cc(CSc2nnc(SCc3cc(=O)oc4c3ccc3ccccc34)o2)c2ccc3ccccc3c2o1", "growth": "107% (inactive)"}]}]}
